PubChem BioAssay (NCATS)
Inconclusive results are not listed. Entries that show only a call come without a potency. Activity calls are given as the source filed them. The call rests on the fitted dose curve; in most records, active means well fitted inhibition curve with a large enough effect; inconclusive means small, poorly fitted or top-dose-only effect; inactive means flat fitted curve, though single readings scatter.

These compounds were tested on CRL-7250 (assay: qHTS assay to identify novel small-molecules to repurpose for Merkel cell carcinoma treatment (AID 1296009; further: nearly all actives have a fitted effect of over 60% in size)). Settings: MCC and control cell lines, CellTiter-Glo viability, 72 h; series mostly up to 92 µM.
Method in brief: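 Cell viability, measured as CellTiter-Glo luminescence, was normalized between DMSO and no-cell wells. The cells had been exposed to 8- or 11-point compound dilutions for 72 hr at 37 degree celsius.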

SMILES	Potency
NC(=O)NN=Cc1ccc([N+](=O)[O-])o1	inactive
CC(=O)N[C@@H]1[C@H](O[C@@H]2c3ccc(c(Cl)c3)Oc3cc4cc(c3O[C@H]3O[C@H](CO)[C@@H](O)[C@H](O)[C@H]3NC(=O)CCCCCCCC(C)C)Oc3ccc(cc3Cl)C[C@H]3NC(=O)[C@H](N)c5ccc(O)c(c5)Oc5cc(O)cc(c5)[C@H](NC3=O)C(=O)N[C@H]4C(=O)N[C@H]3C(=O)N[C@@H]2C(=O)N[C@@H](C(=O)O)c2cc(O)cc(O[C@H]4O[C@H](CO)[C@@H](O)[C@H](O)[C@H]4O)c2-c2cc3ccc2O)O[C@H](CO)[C@@H](O)[C@@H]1O	inactive
O=C(O)C1=NC(C(=O)O)CC(C=CN2c3cc(O)c(OC4OC(CO)C(O)C(O)C4O)cc3CC2C(=O)O)=C1 (stereo not drawn)	inactive
C[N+]1(C)[C@@H]2C[C@@H](OC(=O)C(O)(c3cccs3)c3cccs3)C[C@H]1[C@@H]1O[C@@H]12	inactive
COC(=O)[C@@H]1[C@H]2C[C@@H]3c4[nH]c5ccccc5c4CCN3C[C@@H]2CC[C@@H]1O	inactive
CN[C@@H]1[C@@H](O)[C@@H](O[C@@H]2[C@@H](O)[C@H](O[C@H]3O[C@H](CN)[C@@H](O)[C@H](O)[C@@H]3O)[C@@H](N)C[C@@H]2NC(=O)[C@@H](O)CN)OC[C@]1(C)O	inactive
CN(C1CCc2c(c3ccccc3n2CC(=O)O)C1)S(=O)(=O)c1ccc(F)cc1 (stereo not drawn)	inactive
CN(C)CCC=C1c2ccccc2COc2ccc(CC(=O)O)cc21	inactive
